# Screening data as filed in PubChem BioAssay.
# USP8 block: human USP8 deubiquitinase inhibition | AID 1645853 | inhibition, % at 20 µM | P40818 | hit rate 4.2% among 47,000 | purified USP8, Ub-rhodamine cleavage fluorescence, 30 min
# USP7 inh: inhibitors of human USP7 deubiquitinase; Q93009; inhibition, % at 20 µM; purified USP7, Ub-rhodamine cleavage fluorescence; hit rate 0.3% among 47,000
# Target sequence (Q93009 whole entry, looked up): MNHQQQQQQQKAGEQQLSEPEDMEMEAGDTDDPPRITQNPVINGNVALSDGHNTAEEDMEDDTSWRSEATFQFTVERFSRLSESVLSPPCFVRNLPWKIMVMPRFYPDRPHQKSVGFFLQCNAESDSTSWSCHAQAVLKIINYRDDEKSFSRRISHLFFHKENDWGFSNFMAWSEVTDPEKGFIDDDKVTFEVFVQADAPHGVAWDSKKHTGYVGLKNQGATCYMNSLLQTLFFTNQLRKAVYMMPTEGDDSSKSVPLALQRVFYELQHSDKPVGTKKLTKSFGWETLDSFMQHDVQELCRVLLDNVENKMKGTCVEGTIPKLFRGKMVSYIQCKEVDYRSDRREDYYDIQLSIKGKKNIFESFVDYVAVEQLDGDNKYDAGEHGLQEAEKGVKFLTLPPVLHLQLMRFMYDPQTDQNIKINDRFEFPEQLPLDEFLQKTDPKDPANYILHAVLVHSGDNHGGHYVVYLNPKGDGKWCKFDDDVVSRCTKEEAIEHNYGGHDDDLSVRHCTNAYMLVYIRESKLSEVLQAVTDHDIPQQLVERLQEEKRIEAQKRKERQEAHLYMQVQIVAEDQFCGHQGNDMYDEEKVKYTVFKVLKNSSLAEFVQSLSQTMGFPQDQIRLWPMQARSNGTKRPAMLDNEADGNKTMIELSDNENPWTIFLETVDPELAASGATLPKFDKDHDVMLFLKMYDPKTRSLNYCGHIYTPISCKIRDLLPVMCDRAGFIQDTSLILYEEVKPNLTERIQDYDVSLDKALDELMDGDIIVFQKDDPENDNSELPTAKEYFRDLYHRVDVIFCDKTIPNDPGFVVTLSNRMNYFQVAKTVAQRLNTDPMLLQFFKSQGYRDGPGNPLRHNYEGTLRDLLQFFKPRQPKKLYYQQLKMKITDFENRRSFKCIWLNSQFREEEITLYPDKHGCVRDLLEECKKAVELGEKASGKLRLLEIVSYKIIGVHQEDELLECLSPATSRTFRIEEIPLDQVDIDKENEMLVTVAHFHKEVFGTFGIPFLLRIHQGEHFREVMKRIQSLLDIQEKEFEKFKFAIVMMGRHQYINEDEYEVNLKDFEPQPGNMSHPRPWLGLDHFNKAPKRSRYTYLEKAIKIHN
# UCHL1 block: inhibitors of human UCHL1 deubiquitinase. P09936. purified UCHL1, Ub-rhodamine cleavage fluorescence. inhibition, % at 20 µM. hit rate 0.2% among 47,000
# USP10 inh: inhibitors of human USP10 deubiquitinase. Q14694. purified USP10, Ub-rhodamine fluorescence, 60 min. inhibition, % at 20 µM. hit rate 1.1% among 47,000
# Numbers without * were called inactive; x = no result given. Hits are enriched below; roughly 5% of the tested compounds scored in any of these assays. Rule as the data show it: active = inhibition above about 30%; inactive = the rest.
SMILES,USP8 block,USP7 inh,UCHL1 block,USP10 inh
O=C(Cn1c(=O)n(Cc2ccncc2)c(=O)c2ncccc21)Nc1ccccc1,13,1,0,-4
O=c1oc2c3c(c(Cl)cc2c2c1CCCC2)OCN(CCc1ccc(F)cc1)C3,41*,3,-4,-3
CCOC(=O)Cn1c(-c2ccc(Cl)cc2)ccc(C#N)c1=O,31*,7,2,6
CN1CCCc2cc(C(CNC(=O)C(C)(C)C)N3CCCCC3)ccc21 (stereo unspecified),-38,-9,-9,-7
Cc1ccc(C(C(=O)NC2CCCCC2)N(C(=O)CCCC(=O)Nc2ccccn2)c2ccc3c(c2)OCCO3)cc1 (stereo unspecified),8,5,4,20
O=C(c1cc(F)cc(F)c1)N1CCCC(c2[nH]nc3nccnc23)C1 (stereo unspecified),-35,-2,-1,-3
Cc1csc(-c2cc(C3CCN(C(C)C)CC3)nc(C)n2)n1,16,4,0,-1
O=C(Nc1cc(F)c2nc(N3CCOCC3)ccc2c1)C1CC1,59*,-4,7,-8
CCc1nc(=O)c2ccccc2n1C1=CCN(C(=O)c2c(C)noc2C)CC1,8,2,-1,-1
CCOc1ccc(NC(=O)Cn2c(=O)n(CCCCCC(=O)NCc3ccc(F)cc3)c(=O)c3sccc32)cc1,69*,29,6,51*
CSc1ccc(C(=O)Nc2nc(-c3ccncc3)cs2)cc1,44*,14,3,1
Oc1cc(OCc2cccc(C(F)(F)F)c2)ccc1-c1ccn[nH]1,75*,-29,10,22
c1ccc(Cn2cc(-c3noc(-c4ccccn4)n3)nn2)cc1,-49,-1,0,2
CCOc1cccc(-c2noc(-c3nn(-c4ccccc4)ccc3=O)n2)c1,93*,21,7,24
OC1(Cn2nnc(-c3ccc4c(c3)OCO4)n2)CCNCC1,-4,9,1,2
Cc1cccc(NC(=O)Cc2nnc3c(-c4nc(C5CC5)no4)cccn23)c1,83*,4,1,2
Cc1ccccc1C(=O)Nc1cccc(-n2cnnn2)c1C,-4,-7,-12,-6
Cc1c(C)n(-c2ccc(Br)cn2)c2ncn(Cc3ccccc3)c(=N)c12,44*,-21,-8,-7
CC(C)CC1Nc2ccc(C(=O)N3CCN(c4ccccn4)CC3)cc2NC1=O (stereo unspecified),53*,8,5,4
CC(C)CC(=O)Nc1cc(F)c2nc(N3CCOCC3)ccc2c1,80*,-6,5,-8
O=C(CCCC(=O)N(c1ccc2c(c1)OCCO2)C(C(=O)NC1CCCCC1)c1ccc(F)cc1)Nc1ccccn1 (stereo unspecified),58*,3,3,40*
O=C(COC(=O)c1ccc2c(c1)OCO2)Nc1ccc2[nH]c(=O)[nH]c2c1,6,10,3,19
Cc1cc(=O)n(CC(=O)Nc2ccc3c(c2)OCCO3)c2c1c(C)nn2-c1ccccc1,-5,4,0,2
CSc1ccccc1NC(=O)c1nnn2cc(C)[nH]c(=O)c12,-198,0,1,-1
CS(=O)(=O)c1ccc2nc(N(Cc3cccnc3)C(=O)c3ccc4ccccc4c3)sc2c1,63*,7,6,7
SMILES,USP8 block,USP7 inh,UCHL1 block,USP10 inh
O=C(CC1C(=O)Nc2nc3ccccc3n21)Nc1cccc2ccccc12 (stereo unspecified),55*,14,3,54*
O=C(NC1CCCCCC1)c1cc2ccncc2[nH]1,1,-2,-4,-6
CC(=O)N1c2ccccc2NC2=C(C(=O)CC(c3ccco3)C2)C1c1ccc(Cl)cc1 (stereo unspecified),43*,-20,-1,-1
Cc1ccc(-n2nnc(-c3noc(-c4ccccn4)n3)c2C)cc1,-8,-8,-3,-1
Cc1ccc(C2(CN3CCC(NC(=O)c4cn(C)nc4C)CC3)CC2)cc1,1,-2,-3,-5
O=C(Cn1c(=O)c2ccccc2n(CC(=O)Nc2ccc(F)c(Cl)c2)c1=O)NCc1ccco1,44*,7,3,15
O=C(Nc1cnc(-c2cccnc2)nc1)C1CC1,-46,4,3,-1
COCCN1CCCC[C@]2(C[C@H](CO)[C@H](c3ccccc3)N2C(=O)c2ccccc2)C1=O,2,3,-2,6
COc1ccc(C(=O)CSc2nnc(-c3cc4cccc(OC)c4o3)n2C)cc1OC,0,3,-4,-3
